# “And” between values parts separate entries of the source, which are not always exact repeats. Equal entries are not always repeated. Records with an inconclusive call do not appear. A call without a number means that no potency is given here. More than one record can exist for a structure, and the calls need not agree. The source made the active and inactive calls. Unless noted, the call rests on the fitted dose curve; in most records, active means well fitted curve in the direction sought with a large enough effect in the repeat runs; inconclusive means weak or mixed curves; inactive means no such curve, though single readings can be large; an effect the other way counts as inactive or inconclusive.
# Experiments:
# [1] = qHTS assay to identify small molecule antagonists of the estrogen related receptor (ERR) signaling pathway from Tox21 library - cell viability counter screen (AID 1224834); further: nearly all actives have a fitted effect of over 30% in size; further: potency means the concentration at half of the fitted maximal effect
# Procedure, shortened: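 ERR reporter cells, 2,000 per well, rested 6 h, then exposed to compound in DMSO for 17.5 hours at 37 C. Viability read as fluorescence after 30 min with CellTiter-Fluor.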
# [2] = molecular target: Luciferin 4-monooxygenase (Photinus pyralis) (UniProt P08659); assay: qHTS assay to identify small molecule inhibitors of firefly luciferase (AID 1224835); further: nearly all actives have a fitted effect of over 25% in size; further: potency means the concentration at half of the fitted maximal effect; on activity change, negative = inhibition: series mostly up to about 120 µM
# Procedure, shortened: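 Quantitative HTS format; KM concentrations of both substrates. Purified P. pyralis FLuc activity quantified from luminescence images.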
# [3] = qHTS assay to identify small molecule agonists of the constitutive androstane receptor (CAR) signaling pathway - cell viability counter screen (AID 1224836); further: nearly all actives have a fitted effect of over 45% in size; further: potency means the concentration at half of the fitted maximal effect; on viability change, negative = cytotoxic: series mostly up to about 92 µM
# Procedure, shortened: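 Compound titrations (15 concentrations) went onto HepG2-CYP2B6-hCAR cells 4 h after seeding, alongside PK11195 at a final 0.75 uM; a 23 h, 37 C/5% CO2 incubation preceded CellTiter-Fluor viability measurement.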
# [4] = qHTS assay to identify small molecule antagonists of the constitutive androstane receptor (CAR) signaling pathway - cell viability counter screen (AID 1224837); further: nearly all actives have a fitted effect of over 45% in size; further: potency means the concentration at half of the fitted maximal effect; on activity change, negative = cytotoxicity: series mostly up to about 92 µM
# Procedure, shortened: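 HepG2 cells stably carrying hCAR and CYP2B6-2.2kb reporter, stimulated with 50 nM CITCO and compounds at 15 concentrations for 23 h at 37 C. Viability measured by CellTiter-Fluor fluorescence.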
# [5] = molecular target: Nuclear receptor subfamily 1 group I member 3 (Homo sapiens) (UniProt Q14994); assay: qHTS assay to identify small molecule antagonists of the constitutive androstane receptor (CAR) signaling pathway (AID 1224838); further: nearly all actives have a fitted effect of over 40% in size; further: potency means the concentration at half of the fitted maximal effect
# Procedure, shortened: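 HepG2 cells stably carrying hCAR and a CYP2B6-2.2kb luciferase reporter, seeded 4 hrs before compound (15 concentrations). Stimulated with 50 nM CITCO for 24 hr at 37 C. ONE-Glo luminescence read after 30 min at room temperature.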
# [6] = molecular target: Nuclear receptor subfamily 1 group I member 3 (Homo sapiens) (UniProt Q14994); assay: qHTS assay to identify small molecule agonists of the constitutive androstane receptor (CAR) signaling pathway (AID 1224839); further: series mostly up to about 92 µM; nearly all actives have a fitted effect of over 15% in size
# Procedure, shortened: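 In this screen, CAR-driven CYP2B6 promoter activity is measured by luminescence in HepG2-CYP2B6-hCAR cells after 24 h with test compounds and 0.75 uM PK11195 (final concentration).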
# [7] = qHTS assay to identify small molecule antagonists of the estrogen related receptor signaling pathway with the pleiotropic PPARgamma coactivator (PGC) from Tox21 10K library - cell viability counter screen (AID 1224840; active means well fitted cell-killing curve with a large enough effect in the repeat runs, not every such curve was filed as active; further: nearly all actives have a fitted effect of over 40% in size; further: potency means the concentration at half of the fitted maximal effect)
# Procedure, shortened: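 PGC/ERR cells (2,000/well) plated 6 h, then compound-treated for 17.5 h at 37 C. Viability measured by CellTiter-Fluor fluorescence after 30 min at 37 C, multiplexed with the pathway assay.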
# [8] = molecular target: Thyrotropin receptor (Homo sapiens) (UniProt P16473); assay: qHTS assay to identify small molecule agonists of the thyroid stimulating hormone receptor (TSHR) signaling pathway (AID 1224843; calls by dose curve; further: nearly all actives have a fitted effect of over 45% in size)
# Procedure, shortened: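 Cell line HEK293 with TSHR; density 800/well. Exposure 30 min RT. Readout HTRF cAMP (cAMP-d2/anti-cAMP-cryptate), 1 h RT before reading.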
# [9] = qHTS assay to identify small molecule agonists of the estrogen related receptor signaling pathway with the pleiotropic PPARgamma coactivator (PGC) from Tox21 10K library (AID 1224842); further: nearly all actives have a fitted effect of over 15% in size
# Procedure, shortened: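 PGC/ERR reporter cells (NTP line) were seeded 2,000 per well, rested 6 h at 37 C/5% CO2, then pin-dosed with compounds in DMSO for 18 h at 37 C; luciferase read by One-Glo luminescence after 30 min at room temperature.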
# [10] = qHTS assay to identify small molecule antagonists of the estrogen related receptor signaling pathway with the pleiotropic PPARgamma coactivator (PGC) from Tox21 10K library (AID 1224841; call rule not given here; further: series mostly up to about 92 µM; actives are mostly falling curves and most rising ones were filed inactive; nearly all actives have a fitted effect of over 50% in size)
# Procedure, shortened: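 PGC/ERR cell line, 2,000 cells/well, pre-incubated 6 hours at 37 C, then exposed to compounds for 18 hours at 37 C; luciferase read with One-Glo luminescence after 30 min at room temperature.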
# Sequence of Luciferin 4-monooxygenase (Photinus pyralis) (P08659 whole entry, looked up): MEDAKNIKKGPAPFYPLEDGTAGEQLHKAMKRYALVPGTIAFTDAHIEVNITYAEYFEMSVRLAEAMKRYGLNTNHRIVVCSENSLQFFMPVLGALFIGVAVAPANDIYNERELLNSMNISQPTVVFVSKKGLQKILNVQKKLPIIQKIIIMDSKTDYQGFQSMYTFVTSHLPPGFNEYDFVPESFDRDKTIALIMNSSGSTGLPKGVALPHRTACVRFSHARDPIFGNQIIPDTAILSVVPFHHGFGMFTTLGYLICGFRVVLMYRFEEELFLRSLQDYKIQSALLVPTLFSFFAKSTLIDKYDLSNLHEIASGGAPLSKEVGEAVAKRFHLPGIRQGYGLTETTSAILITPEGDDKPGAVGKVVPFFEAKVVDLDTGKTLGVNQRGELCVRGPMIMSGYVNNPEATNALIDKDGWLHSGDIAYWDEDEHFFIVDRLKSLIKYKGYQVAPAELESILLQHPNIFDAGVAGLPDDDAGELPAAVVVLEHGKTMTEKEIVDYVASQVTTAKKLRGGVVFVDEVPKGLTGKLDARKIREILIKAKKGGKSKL
# Sequence of Nuclear receptor subfamily 1 group I member 3 (Homo sapiens) (Q14994 whole entry, looked up): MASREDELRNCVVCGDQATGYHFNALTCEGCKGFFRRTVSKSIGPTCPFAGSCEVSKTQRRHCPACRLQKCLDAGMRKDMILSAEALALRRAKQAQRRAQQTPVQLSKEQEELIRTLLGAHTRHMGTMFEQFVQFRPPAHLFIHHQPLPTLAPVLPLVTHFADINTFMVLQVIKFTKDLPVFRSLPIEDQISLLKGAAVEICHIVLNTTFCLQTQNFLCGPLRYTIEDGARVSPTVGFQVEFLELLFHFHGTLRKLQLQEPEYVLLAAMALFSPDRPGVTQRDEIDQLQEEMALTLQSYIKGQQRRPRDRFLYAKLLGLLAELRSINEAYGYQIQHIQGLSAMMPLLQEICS
# Sequence of Thyrotropin receptor (Homo sapiens) (P16473 whole entry, looked up): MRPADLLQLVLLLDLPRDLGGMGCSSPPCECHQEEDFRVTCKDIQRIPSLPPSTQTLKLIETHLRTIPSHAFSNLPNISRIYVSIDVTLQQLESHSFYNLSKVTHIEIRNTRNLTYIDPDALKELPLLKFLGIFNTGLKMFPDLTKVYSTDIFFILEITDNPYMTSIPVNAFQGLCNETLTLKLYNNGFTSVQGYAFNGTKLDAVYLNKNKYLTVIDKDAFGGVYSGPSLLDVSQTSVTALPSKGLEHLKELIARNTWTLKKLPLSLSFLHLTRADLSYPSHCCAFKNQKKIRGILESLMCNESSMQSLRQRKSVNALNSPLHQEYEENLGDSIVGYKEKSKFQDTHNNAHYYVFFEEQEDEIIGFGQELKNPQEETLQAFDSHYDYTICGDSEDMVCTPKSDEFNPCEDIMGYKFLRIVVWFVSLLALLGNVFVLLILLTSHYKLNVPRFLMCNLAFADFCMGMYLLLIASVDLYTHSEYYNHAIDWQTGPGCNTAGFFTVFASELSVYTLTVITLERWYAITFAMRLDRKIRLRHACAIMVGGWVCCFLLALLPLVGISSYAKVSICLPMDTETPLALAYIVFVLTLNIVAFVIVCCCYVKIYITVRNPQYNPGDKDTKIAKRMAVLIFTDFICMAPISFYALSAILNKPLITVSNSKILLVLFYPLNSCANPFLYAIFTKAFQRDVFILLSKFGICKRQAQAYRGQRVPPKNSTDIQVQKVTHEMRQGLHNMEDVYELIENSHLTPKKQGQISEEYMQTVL
smiles,measurement,setting,value
OC/C=C/CO,Potency,[1],inactive
same,Potency,[2],inactive
same,Potency,[3],inactive
same,Potency,[4],inactive
same,Potency,[5],inactive
same,Potency,[6],inactive
same,Potency,[7],inactive
same,Potency,[8],inactive
Clc1ccnc(Cl)n1,Potency,[1],inactive
same,Potency,[2],inactive
same,Potency,[3],inactive
same,Potency,[4],inactive
same,Potency,[5],inactive
same,Potency,[6],inactive
same,Potency,[7],inactive
same,Potency,[9],inactive
CCCCCCCC,Potency,[1],inactive
same,Potency,[2],inactive
same,Potency,[3],inactive
same,Potency,[4],inactive
same,Potency,[5],inactive
same,Potency,[6],inactive
same,Potency,[7],inactive
same,Potency,[9],inactive
same,Potency,[8],inactive
CCC(=O)OC(=O)CC,Potency,[1],inactive
same,Potency,[2],inactive
same,Potency,[3],inactive
same,Potency,[4],inactive
same,Potency,[5],inactive
same,Potency,[6],inactive
same,Potency,[7],inactive
same,Potency,[8],inactive
CC(C(=O)O)c1ccc2c(c1)[nH]c1ccc(Cl)cc12 (centres undefined),Potency,[1],inactive
same,Potency,[2],34.7 µM (active)
same,Potency,[3],inactive
same,Potency,[4],inactive
same,Potency,[5],inactive
same,Potency,[6],inactive
same,Potency,[7],inactive
same,Potency,[8],inactive
COc1ccc2cc1Oc1ccc(cc1)C[C@H]1c3c(cc4c(c3Oc3cc5c(cc3OC)CCN(C)[C@@H]5C2)OCO4)CCN1C,Potency,[1],23.7 µM (active)
same,Potency,[2],inactive
same,Potency,[3],26.6 µM (active)
same,Potency,[4],23.7 µM (active)
same,Potency,[5],23.7 µM (active)
same,Potency,[6],inactive
same,Potency,[7],21.1 µM (active)
same,Potency,[9],inactive
same,Potency,[8],inactive
C[C@H]1NCc2cc(-c3ccc4c(=O)c(C(=O)O)cn(C5CC5)c4c3OC(F)F)ccc21,"viability change, negative = cytotoxic",[1],-0.362% [at 19 µM] (inactive)
same,"activity change, negative = inhibition",[2],-0.0227% [at 23.6 µM] (inactive)
same,"viability change, negative = cytotoxic",[3],8.47% [at 19 µM] (inactive)
same,"activity change, negative = cytotoxicity",[4],-0.799% [at 19 µM] (inactive)
same,"activity, negative = inhibition",[5],10.2% [at 19 µM] (inactive)
same,activation,[6],-2.33% [at 19 µM] (inactive)
same,"viability change, negative = cytotoxic",[7],5.39% [at 19 µM] (inactive)
same,activation,[8],2.59% [at 19 µM] (inactive)
CCCCCCCCCCCCCC[N+](C)(C)C,Potency,[1],29.6 µM (active) and 15.3 µM (active)
same,Potency,[2],68.6 µM (active)
same,Potency,[3],23.5 µM (active)
same,Potency,[4],13.2 µM (active) and 27.3 µM (active)
same,Potency,[5],59.1 µM (active) and inactive
same,Potency,[6],inactive
same,Potency,[7],23.5 µM (active) and 54.4 µM (active) and inactive
same,Potency,[9],inactive
FC(F)(F)c1cccc(Cl)c1,Potency,[1],inactive
same,Potency,[2],inactive
same,Potency,[3],inactive
same,Potency,[4],inactive
same,Potency,[5],inactive
same,Potency,[6],inactive
same,Potency,[7],inactive
same,Potency,[8],inactive
COc1cccc(OC)c1C(=O)O,Potency,[1],inactive
same,Potency,[2],inactive
same,Potency,[3],inactive
same,Potency,[4],inactive
same,Potency,[5],inactive
same,Potency,[6],inactive
same,Potency,[7],inactive
same,Potency,[8],inactive
C=C(C)c1cccc(C(=C)C)c1,Potency,[1],inactive
same,Potency,[2],inactive
same,Potency,[3],inactive
same,Potency,[4],inactive
same,Potency,[5],inactive
same,Potency,[6],inactive
same,Potency,[7],inactive
same,Potency,[8],inactive
Nc1cc(Cl)c(O)c(Cl)c1,Potency,[1],inactive
same,Potency,[2],inactive
same,Potency,[3],inactive
same,Potency,[4],inactive
same,Potency,[5],inactive
same,Potency,[7],inactive
same,Potency,[10],inactive
same,Potency,[9],inactive
CCCC[P+](C)(CCCC)CCCC,Potency,[1],inactive
same,Potency,[2],inactive
same,Potency,[3],inactive
same,Potency,[4],inactive
same,Potency,[5],inactive
same,Potency,[6],inactive
same,Potency,[7],inactive
same,Potency,[8],inactive
CCCCNS(=O)(=O)c1ccc(C)cc1,Potency,[1],inactive
same,Potency,[2],inactive
same,Potency,[3],inactive
same,Potency,[4],inactive
same,Potency,[5],inactive
same,Potency,[7],inactive
O=C(/C=C/c1ccccc1)OC/C=C/c1ccccc1,Potency,[1],inactive
same,Potency,[2],71 µM (active)
same,Potency,[3],inactive
same,Potency,[4],inactive
same,Potency,[5],inactive
same,Potency,[7],inactive
same,Potency,[10],inactive
same,Potency,[9],inactive
COC1=C(OC)C(=O)C(CCCCCCCCCCO)=C(C)C1=O,Potency,[1],23.7 µM (active)
same,Potency,[2],inactive
same,Potency,[3],inactive
same,Potency,[4],inactive
same,Potency,[5],inactive
same,Potency,[6],inactive
same,Potency,[7],inactive
same,Potency,[9],inactive
CCOC(=O)Cn1cccc1-c1nc(-c2ccc(OC)cc2)c(-c2ccc(OC)cc2)s1,Potency,[1],inactive
same,Potency,[2],inactive
same,Potency,[3],inactive
same,Potency,[4],inactive
same,Potency,[5],inactive
same,Potency,[7],inactive
CCCCC(CC)COC(=O)CCCCC(=O)OCc1ccccc1 (centres undefined),Potency,[1],inactive
same,Potency,[2],inactive
same,Potency,[3],inactive
same,Potency,[4],inactive
same,Potency,[5],inactive
same,Potency,[6],inactive
same,Potency,[7],inactive
same,Potency,[8],inactive
CN(C)CCN1CCN(c2cccc(Cl)c2)C1=O,Potency,[1],inactive
same,Potency,[2],inactive
same,Potency,[3],inactive
same,Potency,[4],inactive
same,Potency,[5],inactive
same,Potency,[6],inactive
same,Potency,[7],inactive
same,Potency,[8],inactive
OC1CCCc2ccccc21 (centres undefined),Potency,[1],inactive
same,Potency,[2],inactive
same,Potency,[3],inactive
same,Potency,[4],inactive
same,Potency,[5],inactive
same,Potency,[6],inactive
same,Potency,[7],inactive
same,Potency,[8],inactive
C#C[C@]1(O)CC[C@H]2[C@@H]3[C@H](C)CC4=C(CCC(=O)C4)[C@H]3CC[C@@]21C,Potency,[1],inactive
same,Potency,[2],inactive
same,Potency,[3],inactive
same,Potency,[4],inactive
same,Potency,[5],inactive
same,Potency,[6],inactive
same,Potency,[7],inactive
same,Potency,[9],inactive
CCO[Si](OCC)(OCC)OCC,Potency,[1],inactive
same,Potency,[2],inactive
same,Potency,[3],inactive
same,Potency,[4],inactive
same,Potency,[5],inactive
same,Potency,[6],inactive
same,Potency,[7],inactive
same,Potency,[8],inactive
CCCCCCCCCCOC(=O)c1ccccc1C(=O)OCCCCCCCC,Potency,[1],inactive
same,Potency,[2],inactive
same,Potency,[3],inactive
same,Potency,[4],inactive
same,Potency,[5],inactive
same,Potency,[6],inactive
same,Potency,[7],inactive
same,Potency,[8],inactive
Cc1ccc(N/N=c2\c(=O)cc/c(=N\Nc3ccc(S(=O)(=O)O)cc3)c2=O)c(C)c1,Potency,[1],30.6 µM (active)
same,Potency,[2],28.3 µM (active)
same,Potency,[3],30.6 µM (active)
same,Potency,[4],48.6 µM (active)
same,Potency,[5],inactive
same,Potency,[6],inactive
same,Potency,[7],30.6 µM (active)
same,Potency,[9],inactive
same,Potency,[8],inactive
CC(=O)OCC=C(C)C,Potency,[1],inactive
same,Potency,[2],inactive
same,Potency,[3],inactive
same,Potency,[4],inactive
same,Potency,[5],inactive
same,Potency,[6],inactive
same,Potency,[7],inactive
same,Potency,[8],inactive

# From PubChem BioAssay (Tox21)
